SMILES strings stand for the structures. In all, about 69,000 compounds went through this assay and about 8,600 (12%) showed an effect of 50% or more. For the sample, strong results were picked, then their nearest neighbours and some compounds at random.

The test deals with Plasmodium berghei. In words: Screen against P. berghei liver stage (PbLuc), transformed with Luciferase, at 10uM. It is filed as functional, HepG2. The following applies: tested at 10 uM.
Regarding `O=C(C1CCOC1)N1CCc2ncc(CNc3ccccn3)n2CC1` (stereo not drawn), the INHIBITION was found to be 41.5%.
For `Cc1ccc(N2CC[C@@H]3[C@@H]2CCN3C(=O)c2cscn2)nn1`, the INHIBITION is given as 18.5%.
The value for `COc1ccc(N2CCN(C(=O)CCn3nnnc3C)CC2(C)C)cc1` was -34.8%; that for `O=C(CCOc1ccccc1F)N1CCCCC1Cn1cccn1` (stereo not drawn) was -21.5%.
The result for `CCOCCn1nc(C)cc1C(=O)N1CC[C@@](O)(COC)C(C)(C)C1` reads 16.2%; that for `CC(CCc1ccccc1)NC(=O)CNCCCN(C)C` (stereo not drawn), 52.5%.
The result for `CCc1c(O)nc(SCC(=O)N(CC)CC)n(C(C)CC)c1=O` (stereo not drawn) reads 29%; that for `Cc1ccccc1C1(C(=O)NCCN2CCCC2)CCOCC1`, 44.8%; that for `Cc1cc(CN2CCN(C(=O)NC(C)c3cccnc3)CC2)no1` (stereo not drawn), 7.15%.
With `CN(C)CCOCC1CN(Cc2ccncc2)Cc2nnn(C)c21` (stereo not drawn), the INHIBITION is 3.58%.
The result for `CC(=O)N1N=C(COc2ccc3c(c2)OCO3)OC1c1ccc(C)cc1` (stereo not drawn) reads -51.1%; that for `c1ccc(-c2nc(CN3CCc4c(ncn4C4CC4)C3)cs2)cc1`, 34.1%; that for `COC(=O)c1cc2n(n1)CCN(C(=O)c1csc(CN(C)C)n1)C2`, -4.96%.
The value for `CCCN1CCN(Cc2cc(Cl)cc(Cl)c2)[C@H]2CS(=O)(=O)C[C@H]21` was 50.5%; that for `CS(=O)(=O)c1ccc(Cl)c(NC(=O)NCCC2=CCCCC2)c1` was 0.818%; that for `O=C1CC(c2ccccc2F)c2c(n(C3CCCC3)[nH]c2=O)N1` (stereo not drawn) was 68.5%.
The value for `Cc1ncc(CN2CCN(C(=O)N(C)C)[C@@H]3CS(=O)(=O)C[C@@H]32)cn1` was 31.6%; that for `CC(C)(C)c1ccc(OCC(N)=O)c(CN2C[C@H]3CC(O)C[C@H]3C2)c1` (stereo partly drawn) was 25.8%; that for `CS(=O)(=O)N1Cc2ccccc2C2(CCN(C(=O)c3ccno3)CC2)C1` was 55.7%.
`CC(Cn1cncn1)NC(=O)NCC(C)(C)Cc1ccccc1` (stereo not drawn): the INHIBITION is recorded as 39.8%.
The result for `CC(Cn1cccn1)NC(=O)N1CCN(Cc2ccsc2)CC1` (stereo not drawn) reads 4.71%; that for `Cn1cc(CN2CCc3c(nc(-c4ccccn4)[nH]c3=O)C2)cn1`, 26.7%.
As to `CC(C)C(C)NC(=O)Nc1ccc(F)c(C(N)=O)c1` (stereo not drawn), the INHIBITION was found to be 1.75%.
The value for `O=C(Cn1ccc(=O)cc1)N1C[C@@H]2CC[C@H]1CN(c1ncccn1)C2` was 15.3%.
The value for `Oc1cc(-c2cccs2)nc(C2CCCN(CC3=CCCOC3)C2)n1` (stereo not drawn) was 23.9%.
As to `O=c1[nH]nc(CNCc2ccc(OC34CCCN(CC3)C4)cc2)[nH]1` (stereo not drawn), the INHIBITION is on record as 21.085%.
The value for `CC(=O)N1CCc2c(nc(N(C)C)nc2NCCCn2ccnc2)C1` was 18.4%; that for `CCc1nc2n(n1)CC(NCc1nc(C)ccc1O)CC2` (stereo not drawn) was -15%.
The result for `CCN1CC2(CCC1=O)CCN(Cc1cccc(OC(F)F)c1)CC2` reads -9.39%.
The result for `Cc1cc(C(F)(F)F)nc(CNC(=O)CCn2cccn2)n1` reads 58.1%; that for `COc1ccccc1-n1cc(C(=O)NCCCn2ccnn2)cn1`, -12.5%.
Consider `CCC/C=C/c1ccc(CN2CCCC2)cn1`, for which the INHIBITION is listed as -4.51%.
With `CSc1nccc(N2CCC(NCc3ccc4nsnc4c3)CC2)n1`, the INHIBITION was 76.9%.
For `CCc1cnc(N2CC[C@@H]3CN(CCC(C)C)S(=O)(=O)[C@@H]3CC2)nc1`, the INHIBITION is reported as -23.7%.
The value for `CN(C)C(=O)CS(=O)(=O)Cc1cc(Cl)c2c(c1)OCCO2` was 16.9%.
Turning to `CC(C)c1cc(O)nc(C2CCCN2C(=O)C2CC2)n1` (stereo not drawn), the INHIBITION stood at -9.32%.
The result for `CN(CC(F)(F)F)C(=O)CNC(=O)N1CCCC(C(F)(F)F)C1` (stereo not drawn) reads 18.6%; that for `CC(C)CCN1C[C@@H]2C[C@H](C(=O)NCc3ccccc3)[C@H](C1)O2`, 11.6%.
The value for `COc1cccc2c1OCC(CNC(=O)CSc1ccccn1)C2` (stereo not drawn) was -52.3%; that for `Cc1ccc(-c2cnn(CC(=O)NC(C)C)c2)cc1` was 45.7%.
The value for `c1cncc(OCCNC2Cc3ccccc3C2)c1` was 39.7%; that for `CN1CCN(Cc2cn3c(n2)CN(C(=O)c2ccccn2)CC3)CC1` was 25.1%.
Take `O=C(CCn1ccc2cc(Br)ccc21)/N=c1\[nH]nc(C2CCCO2)s1` (stereo not drawn): the INHIBITION was determined as 35.1%.
The value for `O=S(=O)(CCCN1CCCCC1Cn1cncn1)c1ccccc1` (stereo not drawn) was -29.8%; that for `CC(C)N(C)Cc1cncc2c1CCN(CC1CC1)C2` was 44.8%.
Take `CC(C)N1CCc2ncn(C(C)C)c2C1C(=O)NCCN1CCCC1` (stereo not drawn): the INHIBITION is given as 30.5%.
The result for `CCN(C)c1ncnc2c1CCN(C(=O)Cc1ccccn1)CC2` reads 34.4%; that for `Cc1occc1C(=O)N1CCC(C(O)c2ccc(F)cc2)CC1` (stereo not drawn), -85.6%.
The value for `O[C@@]1(CNCC2(Cn3ccnc3)CC2)CCCN2CCCC[C@@H]21` was -6.39%; that for `CCc1c(C(=O)N2C[C@@H]3CC[C@H]2CN(c2cnccn2)C3)csc1C` was -59.5%; that for `Cc1cc(CN2CCN(Cc3cnc4c(c3)c(C)nn4C)CC2)on1` was 11.5%.
The result for `Clc1ccc(CN(CCN2CCOCC2)Cc2cccnc2)c(Cl)c1` reads -49.4%; that for `Cc1cc(C(=O)N(C)S(C)(=O)=O)ccc1F`, 61%.
Take `CC(C)c1nccn1-c1cccc(C2CCN(C)CC2)n1`: the INHIBITION was 58%.
With `COCc1noc(-c2ccc(N3CCCCC3CO)nc2)n1` (stereo not drawn), the INHIBITION stood at 90.1%.
The result for `c1cnc(N2CCC3(CCCN(CC4CCCCC4)C3)C2)cn1` (stereo not drawn) reads 63%.
The result for `COc1cc2c(cc1CN1CCCCC1CN1CCOCC1)CCC2` (stereo not drawn) reads 13.9%; that for `c1nc2c(c(C3CC3)n1)CCN(CC1CCOC1)CC2` (stereo not drawn), 13.6%; that for `O=C1NCCCc2c1oc1ccc(O)c(CN3CCOCC3)c21`, 58.1%.
The result for `COCCNC(=O)NCc1ccc(-n2ccc(C(F)(F)F)n2)cc1` reads -42.1%; that for `c1ccc(CN2CCc3nnc(CN4CCCCC4)n3CC2)nc1`, -2.84%.
Consider `CCC1CN(C)c2ccccc2CN1C(=O)Nc1cccc(F)c1` (stereo not drawn), for which the INHIBITION is recorded as 60.2%.
The value for `CC1CN(C)c2ccccc2CN1C(=O)c1cc[nH]c(=O)c1` (stereo not drawn) was -18.3%.
The value for `CCCC1c2cccn2CCN1C(=O)c1cc(CC)no1` (stereo not drawn) was 44.1%.
The result for `O=C(c1ccc2ncsc2c1)N1CCC(C(=O)O)(n2cccn2)CC1` reads -0.529%; that for `Cn1nnc2c1CCN(Cc1ccncc1)C2COCC1CC1` (stereo not drawn), 35.4%.
With `NC(=O)C1(Cc2ccc(-c3ccccc3)cc2)CCCNC1` (stereo not drawn), the INHIBITION came to -0.232%.
The result for `CCc1ccc(NC(=O)c2n[nH]c(-n3cnnc3)n2)cc1` reads 25.9%; that for `O=S(=O)(CCCN1CCCC1Cn1cccn1)c1ccccc1` (stereo not drawn), 24%.
The result for `O=C1[C@@H]2CCN(C3CCOCC3)C[C@@H]2OCCN1Cc1cccnc1` reads -8.54%.
The result for `COc1ccc(C(=O)N2C[C@@H](CN3CCCC3)[C@@H](CO)C2)c(C)c1` reads 34.9%; that for `CN(C)C(=O)Cn1c(C2CC2)c(CN2CCSCC2)c2cccnc21`, 23%; that for `O=C(c1ccccc1F)N1CCCC1Cn1c(=O)oc2ccccc21` (stereo not drawn), -1.4%.
For `CNC(=O)CS(=O)(=O)Cc1cc(Cl)c2c(c1)OCCO2`, the INHIBITION came to 21.5%.
The result for `CCOc1ccc(NCc2cnc(N3CCN(C)CC3)nc2)cn1` reads -15.7%; that for `Fc1ccc(COCC2CCN(Cc3ccccn3)CC2)cc1`, -56.4%.
The result for `CNC(=O)c1ncn2c1CN(CCC(C)C)S(=O)(=O)c1ccccc1-2` reads 64.9%; that for `O=c1cc(CN(Cc2ccco2)C2CC2)nc2ccc(Br)cn12`, 9.65%; that for `Cc1cc(NCCc2cnccn2)nc(-c2ccccc2O)n1`, 17.5%.
`N#Cc1cccc(C(=O)NS(=O)(=O)c2ccc(C#N)c(Cl)c2)c1`: the INHIBITION came out at 50.7%.
The value for `Cc1c(C(=O)NCC2CCS(=O)(=O)C2)cnn1-c1ccccc1` (stereo not drawn) was 57.8%; that for `CCS(=O)(=O)N1CCC(NC(=O)c2cc(C)ccc2O)CC1` was 8.665%.
`Cc1ncsc1CCC(=O)NCc1csc(N2CCCC2)n1`: the INHIBITION is -20.8%.
As to `Cc1ccc(-c2cc(CNC(=O)N3CCSCC3)on2)cc1`, the INHIBITION came out at -5.25%.
`COC1CCCOC12CCN(C(=O)NCCc1cccs1)CC2` (stereo not drawn): the INHIBITION came to -142%.
The result for `Cc1nc2c(c(N[C@H](C(N)=O)C(C)C)n1)Cc1ccccc1OC2` reads -19.8%; that for `CCn1c(=O)n(CC)c2cc(S(N)(=O)=O)ccc21`, 29.1%; that for `Cn1cc(C(=O)NC[C@@H]2OC[C@H]3CN(S(C)(=O)=O)CC[C@H]32)cn1`, 18.5%.
Take `Cn1cccc1C(O)CNS(=O)(=O)c1ccccc1Br` (stereo not drawn): the INHIBITION turned out to be -29.2%.
For `Cc1ccc(NC2CCN(C(=O)c3ccc(C)o3)CC2)nn1`, the INHIBITION turned out to be 51.65%.
The value for `CS(=O)(=O)N1CCO[C@@H]2CN(C(=O)Cc3cccs3)CC[C@@H]2C1` was 16.8%.
The result for `O=C(c1cc2cc(F)ccc2[nH]1)N1CCCCC1Cn1cccn1` (stereo not drawn) reads -12.2%; that for `Cc1sc(-n2cnnn2)c(C(=O)NC(C)C)c1C`, 21.2%.
The result for `CCOC(=O)C1(CCOC)CCN(Cc2nccn2CC)CC1` reads 28.7%; that for `CCS(=O)(=O)NCCCNC1CSCCc2ccccc21` (stereo not drawn), 60.9%.
Take `COCc1nc(C(=O)N2CCCC2c2cc(C)on2)cs1` (stereo not drawn): the INHIBITION stood at 0.914%.
The value for `Cc1ccc(C(=O)N2CC[C@@H]3[C@H]2CCC(=O)N3CC2CC2)o1` was 37.9%.
As for `COCCN(C)c1ccc(NCc2cscn2)nc1`, the INHIBITION turned out to be 75.1%.
The value for `CN1CC(=O)N(c2ccsc2)CC12CCN(C(=O)c1cccn1C)C2` (stereo not drawn) was 19.4%; that for `CN(C)C[C@]12COC[C@H]1CN(Cc1ccccn1)C2` was 87.7%.
The value for `CCn1nc2c(cc1=O)CN(CC(=O)Nc1nc(C)c(C)s1)CC2` was -0.188%; that for `Cn1c(=O)oc2ccc(Nc3ncc(C#N)cc3Cl)cc21` was 42.1%.
The value for `COc1ncccc1CN1C[C@@H]2COC[C@]2(COCC(=O)N(C)C)C1` was -3.52%.

Values taken from ChEMBL document CHEMBL4513216, “Probing the Open Global Health Chemical Diversity Library for Multistage-Active Starting Points for Next-Generation Antimalarials” (ACS Infect Dis, 2020).
